Compounds with a hit are over-represented: about 13% of the library has one in this group of screens.
WT yeast gro inh – growth inhibition of WT yeast, mitochondrial fusion screen; mitochondrial fusion phenotypic screen, WT strain; inhibition, % at 10 µM; 190,000 tested, 2.1% active; AID 1362; in the data active = inhibition above about 58%; tested in S. cerevisiae
L major viab – inhibitors of Leishmania major promastigote growth; Leishmania major promastigotes, resazurin fluorescence viability; inhibition, % at 10 µM; 200,000 tested, 9% active; in the data active = inhibition above about 50%;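 note: promastigotes grown with compound for 44 hours at 28 °C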
RAM inhibit – inhibitors of the yeast RAM network; S. cerevisiae dse1pr::URA3 reporter, 5-FOA growth OD615, 2 d; analog-sensitive cbk1-as2 kinase mutant strain; inhibition, % at 50 µM; 190,000 tested, 1.8% active; AID 868;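 active = inhibition above a set limit, 3 SD over mean compound inhibition, cut at about 8.4% in these data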;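 note: inhibition rescues growth on 5-FOA so higher OD means more RAM inhibition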
CHOP inhibitor – inhibitors of CHOP induction in ER stress response. inhibition, % at 10 µM. AID 2732. CHO-K1 CHOP-promoter luciferase, tunicamycin-induced, 15-18 h. 220,000 tested, 3.8% active;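 active = compounds that reduced the stress-induced luciferase reporter signal by more than about 70% of percent inhibition, limit read from the data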
A number is an active result; 0 = inactive; - = no result shown.

SMILES | WT yeast gro inh | L major viab | RAM inhibit | CHOP inhibitor
Cc1cc(-c2c(C(=O)N3CCOCC3)c(C)nn2-c2ccccc2)no1 | - | - | - | 0
CCCC(O)(CCC)C(=O)NN(C(=O)CCl)c1ccccc1 | 0 | 52 | 0 | 0
COc1ccccc1-c1ccc(SCc2cccc(C)c2)nn1 | 67.8 | 98.6 | 0 | 0
CCCCC(=O)Nc1ccc(C(=O)Nc2ccc(S(=O)(=O)N3CCCC3)cc2)cc1 | 0 | 0 | 8.6 | 0
COC(=O)c1cccc(Nc2cc(C)nc(-c3ccccc3O)n2)c1 | 0 | 67.0 | 0 | 0
COc1ccc(-n2cc(CNCc3cccnc3)c(-c3cccc(F)c3)n2)cc1 | 0 | 0 | 0 | 0
Fc1ccc(COc2ccc(Br)cc2CNCc2ccncc2)cc1 | 0 | 97 | 0 | 0
COc1cc(OC)nc(Oc2ccccc2C(=O)Oc2cccc(C)c2)n1 | 60 | 0 | 0 | 0
Cc1ccc(S(=O)(=O)N2CCC(C(=O)NNC(=O)c3ccncc3)CC2)cc1 | 0 | 0 | 0 | 0
CC(NC(=O)C1(c2cccs2)CCOCC1)c1ccccc1 (centres undefined) | 0 | 0 | 0 | 0
Oc1ccccc1CN1CCC(C(O)(c2ccccc2)c2ccccc2)CC1 | 0 | 56 | 0 | 0
CCN(CC)CCOCCOc1cc(C)c(Cl)c(C)c1 | 0 | 99 | 0 | 0
O=C(NC1CCCC1)c1ccc(CSCc2ccccc2F)o1 | 0 | 89 | 0 | 0
CC1CCCC(C)N1C(=S)SCC(=O)O (centres undefined) | 0 | 0 | 0 | 0
CC(N=C1CC(C)(C)CC(=O)/C1=C(/O)CCCN1C(=O)c2ccccc2C1=O)C(=O)O (centres undefined) | 0 | 0 | 0 | 0
COc1cc(NC(=O)CSc2nc3ccccc3n2-c2ccccc2)c(C)cc1[N+](=O)[O-] | 0 | 55 | 0 | 0
CCOC(=O)N1C2C=C(C)[C@@H]2[C@@H]2CC(=O)N21 (some centres undefined) | 0 | 0 | 0 | 0
Cc1nn(-c2ccccc2)c(N)c1N=Nc1ccc(Cl)cc1 | 81.2 | 0 | 10.4 | 0
CC(C)c1cc(CN2CCN(Cc3ccc(F)c(F)c3)C(CCO)C2)[nH]n1 (centres undefined) | 0 | 0 | 0 | 0
Cc1noc(C)c1COC(=O)c1ccc(N(C)C)cc1 | 0 | 0 | 0 | 0
C=CCc1ccccc1OCC(=O)OCCNC(=O)c1cccnc1 | 0 | 0 | 0 | 0
COC(=O)c1c(-c2ccccc2)csc1NC1=NS(=O)(=O)c2ccccc21 | 0 | 89 | 0 | 0
COc1ccc(OCCC(=O)NC2=NCCS2)cc1 | 0 | 0 | 0 | 0
COc1cccc(-c2nc(CS(=O)(=O)CC(=O)NC3CCCc4ccccc43)c(C)o2)c1 (centres undefined) | 0 | 0 | 0 | 0
COc1cc(/C=N/NC(=O)c2ccc(O)cc2)ccc1OCC(=O)N1CC(C)OC(C)C1 (centres undefined) | - | - | - | 0
SMILES | WT yeast gro inh | L major viab | RAM inhibit | CHOP inhibitor
OCC[C@@H]1C[C@@H](O)[C@H](O)[C@]2(CCCCO2)O1 | 0 | 0 | 0 | 0
CCCc1cc(=O)oc2c3c(c4c(c12)OC(C)(C)C=C4)OC(C)C(C)C3O (centres undefined) | - | - | - | 0
CC(=O)N1CCc2cc(N=NC3=C(O)CC(C)(C)CC3=O)ccc21 | 0 | 0 | 0 | 0
COc1ccc(OC)c(C2=C/C(=C/c3ccccn3)C(=O)O2)c1 | 0 | 0 | 0 | 0
O=C(CSc1nc(-c2ccco2)cc(C(F)(F)F)n1)Nc1ccc2c(c1)CCC2 | 0 | 0 | 8.5 | 0
COc1ccc(C(=O)NNc2ccccc2)cc1 | 0 | 92 | 0 | 0
Cc1ccc2sc(C)[n+](CCC(C)S(=O)(=O)[O-])c2c1 (centres undefined) | 0 | 0 | 0 | 0
Cc1cc(C)cc(N(C(=O)c2cccs2)C2C=CS(=O)(=O)C2)c1 (centres undefined) | 0 | 0 | 0 | 0
Oc1ccc(-c2nccc(-c3cccs3)n2)cc1 | 0 | 0 | 0 | 0
Cn1c(/C(C#N)=C/c2ccc(O)cc2)nc2ccccc21 | - | - | - | 0
O=C(COC(=O)c1ccc(-c2ccc([N+](=O)[O-])cc2)o1)NC(=O)NC12CC3CC(CC(C3)C1)C2 | 0 | 98 | 0 | 0
O=C(NC(Nc1ncc(S(=O)(=O)c2ccc([N+](=O)[O-])cc2)s1)(C(F)(F)F)C(F)(F)F)c1ccc(Cl)cc1 | 0 | 0 | 0 | 88
O=C(NC1CC1)c1ccc(CN(c2ccccc2)S(=O)(=O)c2ccccc2)cc1 | 0 | 58 | 0 | 0
CCc1nnc(NC(=O)c2ccc(S(=O)(=O)N(C)c3ccccc3)cc2)o1 | 0 | 83 | 0 | 0
CC(C)=C1SC(N2CCN(c3cccc(Cl)c3)CC2)=NC1=O | 0 | 68 | 0 | 0
O=C(NCCc1c[nH]c2ccccc12)C1CCC(Cn2c(=S)[nH]c3ccccc3c2=O)CC1 (centres undefined) | 0 | 100 | 0 | 0
COc1ccc(NC(=S)NC(NC(=O)c2cccc(Cl)c2)C(Cl)(Cl)Cl)c([N+](=O)[O-])c1 (centres undefined) | 0 | 94 | 0 | 0

Compound activity (PubChem)
